Results: PubChem BioAssay AID504617 (Sanford-Burnham Center for Chemical Genomics, 2011)
The list shows a part of the results. A number with no mark means an inactive call.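 The calls were made as follows: active = mean activity change at or below -40%, meaning activation of 40% or more, at 20 µM; inactive = the rest.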

molecular target: Apoptotic protease-activating factor 1 (Homo sapiens) (UniProt O14727); assay: Apaf-1 activators, single-dose retest, confirmation, biochemical, fluorescence, DEVD-Rh110, 20 µM (AID 504617); settings: reconstituted apoptosome caspase-3 activity, at 20 µM, active compounds read low
Sequence (O14727 whole entry, looked up): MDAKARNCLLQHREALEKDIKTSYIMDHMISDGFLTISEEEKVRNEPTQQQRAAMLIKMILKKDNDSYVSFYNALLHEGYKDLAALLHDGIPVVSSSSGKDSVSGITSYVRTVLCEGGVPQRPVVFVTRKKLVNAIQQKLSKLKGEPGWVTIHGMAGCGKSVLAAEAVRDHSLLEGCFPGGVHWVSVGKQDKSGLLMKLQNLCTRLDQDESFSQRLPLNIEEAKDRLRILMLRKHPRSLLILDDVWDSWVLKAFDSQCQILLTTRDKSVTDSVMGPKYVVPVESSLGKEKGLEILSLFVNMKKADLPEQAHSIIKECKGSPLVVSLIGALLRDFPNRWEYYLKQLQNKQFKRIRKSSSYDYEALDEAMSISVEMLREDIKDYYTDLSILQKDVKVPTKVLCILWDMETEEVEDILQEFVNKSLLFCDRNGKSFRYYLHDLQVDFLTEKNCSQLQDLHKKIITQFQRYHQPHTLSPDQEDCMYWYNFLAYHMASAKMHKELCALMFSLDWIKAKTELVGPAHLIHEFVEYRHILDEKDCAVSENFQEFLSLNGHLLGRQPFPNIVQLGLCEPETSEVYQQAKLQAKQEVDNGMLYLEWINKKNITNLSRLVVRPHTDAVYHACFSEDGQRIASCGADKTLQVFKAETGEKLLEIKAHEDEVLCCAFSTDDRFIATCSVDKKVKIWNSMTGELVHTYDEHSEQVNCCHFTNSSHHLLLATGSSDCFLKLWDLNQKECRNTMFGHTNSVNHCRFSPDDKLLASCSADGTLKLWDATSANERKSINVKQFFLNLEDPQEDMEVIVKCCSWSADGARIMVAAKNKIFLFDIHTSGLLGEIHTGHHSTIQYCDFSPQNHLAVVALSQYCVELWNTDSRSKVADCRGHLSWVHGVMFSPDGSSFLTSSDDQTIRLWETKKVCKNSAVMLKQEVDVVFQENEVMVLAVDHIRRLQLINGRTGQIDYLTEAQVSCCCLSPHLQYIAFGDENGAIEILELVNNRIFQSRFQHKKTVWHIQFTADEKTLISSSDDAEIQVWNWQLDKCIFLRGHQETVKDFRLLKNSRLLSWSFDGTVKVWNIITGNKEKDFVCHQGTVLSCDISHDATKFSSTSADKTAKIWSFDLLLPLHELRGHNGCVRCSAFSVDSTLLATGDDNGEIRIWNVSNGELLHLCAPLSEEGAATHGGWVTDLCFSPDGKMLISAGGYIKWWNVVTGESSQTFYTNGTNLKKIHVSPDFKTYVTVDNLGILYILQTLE

Row | Compound | activity change, negative = activation
1 | N#CC1(C#N)C(C(=O)C23CC4CC(CC(C4)C2)C3)C12CCOCC2 (stereo unspecified) | 6.87%
2 | C=CCNC(=O)c1ccc(C)c(Br)c1 | 5.25%
3 | Nc1cc(C(F)(F)F)ccc1N1CCOCC1 | 16.7%
4 | Brc1ccc(/C=N/N2CCN(C3c4ccccc4-c4ccccc43)CC2)s1 | 4.14%
5 | Cc1cc(NC(=O)c2cccc(N3C(=O)CCC3=O)c2)no1 | 4.77%
6 | COc1ccc2c(c1)CCNC2Cc1ccc(OC)c(O)c1 (stereo unspecified) | 12.2%
